Legend:
Experiment in all cases: log2 ratio of Biotin-Ahx-Ub-VS probe labelling (fragment/DMSO); higher = less target engagement (more negative = stronger competition), active = hit call of the paper (q ≤ 0.05, log2 ratio ≤ -1)
Details in all cases: compound concentration: 200 uM; treatment time: 3 h
USP19 = target: T1, USP19 (UniProt O94966)
T1 sequence (whole entry): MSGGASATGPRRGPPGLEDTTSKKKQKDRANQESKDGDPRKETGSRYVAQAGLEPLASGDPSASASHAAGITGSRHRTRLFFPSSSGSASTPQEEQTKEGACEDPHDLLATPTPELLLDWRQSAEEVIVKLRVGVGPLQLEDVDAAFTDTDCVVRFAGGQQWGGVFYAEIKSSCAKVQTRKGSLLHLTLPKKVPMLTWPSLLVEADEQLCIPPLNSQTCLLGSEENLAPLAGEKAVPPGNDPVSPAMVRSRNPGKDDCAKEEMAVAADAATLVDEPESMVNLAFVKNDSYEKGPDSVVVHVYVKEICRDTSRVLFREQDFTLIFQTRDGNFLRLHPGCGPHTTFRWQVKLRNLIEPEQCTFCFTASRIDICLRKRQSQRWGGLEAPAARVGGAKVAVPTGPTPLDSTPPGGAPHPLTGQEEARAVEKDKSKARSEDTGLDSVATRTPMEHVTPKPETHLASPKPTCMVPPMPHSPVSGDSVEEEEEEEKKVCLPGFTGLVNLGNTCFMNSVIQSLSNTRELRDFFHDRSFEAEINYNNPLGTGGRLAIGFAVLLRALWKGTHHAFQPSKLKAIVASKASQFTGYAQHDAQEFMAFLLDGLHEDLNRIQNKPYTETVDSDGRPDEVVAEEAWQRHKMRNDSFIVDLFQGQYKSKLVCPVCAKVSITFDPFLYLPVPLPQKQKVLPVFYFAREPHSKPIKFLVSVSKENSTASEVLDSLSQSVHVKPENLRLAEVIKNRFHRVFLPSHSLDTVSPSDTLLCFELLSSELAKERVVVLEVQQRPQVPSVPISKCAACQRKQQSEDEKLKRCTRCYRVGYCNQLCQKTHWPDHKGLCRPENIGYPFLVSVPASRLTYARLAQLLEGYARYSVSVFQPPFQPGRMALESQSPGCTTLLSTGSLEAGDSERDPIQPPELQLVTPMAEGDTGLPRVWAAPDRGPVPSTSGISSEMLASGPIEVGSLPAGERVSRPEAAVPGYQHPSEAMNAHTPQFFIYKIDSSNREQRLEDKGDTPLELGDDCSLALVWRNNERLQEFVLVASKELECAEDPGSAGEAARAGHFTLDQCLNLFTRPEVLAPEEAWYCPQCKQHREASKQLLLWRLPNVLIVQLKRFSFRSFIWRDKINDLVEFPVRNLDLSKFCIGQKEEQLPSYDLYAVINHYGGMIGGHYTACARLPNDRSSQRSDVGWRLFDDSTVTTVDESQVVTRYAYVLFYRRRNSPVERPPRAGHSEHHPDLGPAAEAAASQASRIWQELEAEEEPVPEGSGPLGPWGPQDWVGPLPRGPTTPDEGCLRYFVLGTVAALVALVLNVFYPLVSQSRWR
In short: (§1)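 Average log2 ratios of fragment over vehicle were obtained by unpaired t-test from global-median-normalised Spectronaut label-free quantities. Proteins with ≥2 unique peptides were included. HEK293T lysate (495 µg per sample) was treated in triplicate with fragment at 200 µM or vehicle for 3 h, then with Biotin-Ahx-Ub-VS at 0.5 µM final for 1 h, and labelled DUBs were NeutrAvidin-enriched and run by diaPASEF LC-MS/MS.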

USP24 = USP24 (UniProt Q9UPU5)
Sequence of USP24 (Q9UPU5 whole entry): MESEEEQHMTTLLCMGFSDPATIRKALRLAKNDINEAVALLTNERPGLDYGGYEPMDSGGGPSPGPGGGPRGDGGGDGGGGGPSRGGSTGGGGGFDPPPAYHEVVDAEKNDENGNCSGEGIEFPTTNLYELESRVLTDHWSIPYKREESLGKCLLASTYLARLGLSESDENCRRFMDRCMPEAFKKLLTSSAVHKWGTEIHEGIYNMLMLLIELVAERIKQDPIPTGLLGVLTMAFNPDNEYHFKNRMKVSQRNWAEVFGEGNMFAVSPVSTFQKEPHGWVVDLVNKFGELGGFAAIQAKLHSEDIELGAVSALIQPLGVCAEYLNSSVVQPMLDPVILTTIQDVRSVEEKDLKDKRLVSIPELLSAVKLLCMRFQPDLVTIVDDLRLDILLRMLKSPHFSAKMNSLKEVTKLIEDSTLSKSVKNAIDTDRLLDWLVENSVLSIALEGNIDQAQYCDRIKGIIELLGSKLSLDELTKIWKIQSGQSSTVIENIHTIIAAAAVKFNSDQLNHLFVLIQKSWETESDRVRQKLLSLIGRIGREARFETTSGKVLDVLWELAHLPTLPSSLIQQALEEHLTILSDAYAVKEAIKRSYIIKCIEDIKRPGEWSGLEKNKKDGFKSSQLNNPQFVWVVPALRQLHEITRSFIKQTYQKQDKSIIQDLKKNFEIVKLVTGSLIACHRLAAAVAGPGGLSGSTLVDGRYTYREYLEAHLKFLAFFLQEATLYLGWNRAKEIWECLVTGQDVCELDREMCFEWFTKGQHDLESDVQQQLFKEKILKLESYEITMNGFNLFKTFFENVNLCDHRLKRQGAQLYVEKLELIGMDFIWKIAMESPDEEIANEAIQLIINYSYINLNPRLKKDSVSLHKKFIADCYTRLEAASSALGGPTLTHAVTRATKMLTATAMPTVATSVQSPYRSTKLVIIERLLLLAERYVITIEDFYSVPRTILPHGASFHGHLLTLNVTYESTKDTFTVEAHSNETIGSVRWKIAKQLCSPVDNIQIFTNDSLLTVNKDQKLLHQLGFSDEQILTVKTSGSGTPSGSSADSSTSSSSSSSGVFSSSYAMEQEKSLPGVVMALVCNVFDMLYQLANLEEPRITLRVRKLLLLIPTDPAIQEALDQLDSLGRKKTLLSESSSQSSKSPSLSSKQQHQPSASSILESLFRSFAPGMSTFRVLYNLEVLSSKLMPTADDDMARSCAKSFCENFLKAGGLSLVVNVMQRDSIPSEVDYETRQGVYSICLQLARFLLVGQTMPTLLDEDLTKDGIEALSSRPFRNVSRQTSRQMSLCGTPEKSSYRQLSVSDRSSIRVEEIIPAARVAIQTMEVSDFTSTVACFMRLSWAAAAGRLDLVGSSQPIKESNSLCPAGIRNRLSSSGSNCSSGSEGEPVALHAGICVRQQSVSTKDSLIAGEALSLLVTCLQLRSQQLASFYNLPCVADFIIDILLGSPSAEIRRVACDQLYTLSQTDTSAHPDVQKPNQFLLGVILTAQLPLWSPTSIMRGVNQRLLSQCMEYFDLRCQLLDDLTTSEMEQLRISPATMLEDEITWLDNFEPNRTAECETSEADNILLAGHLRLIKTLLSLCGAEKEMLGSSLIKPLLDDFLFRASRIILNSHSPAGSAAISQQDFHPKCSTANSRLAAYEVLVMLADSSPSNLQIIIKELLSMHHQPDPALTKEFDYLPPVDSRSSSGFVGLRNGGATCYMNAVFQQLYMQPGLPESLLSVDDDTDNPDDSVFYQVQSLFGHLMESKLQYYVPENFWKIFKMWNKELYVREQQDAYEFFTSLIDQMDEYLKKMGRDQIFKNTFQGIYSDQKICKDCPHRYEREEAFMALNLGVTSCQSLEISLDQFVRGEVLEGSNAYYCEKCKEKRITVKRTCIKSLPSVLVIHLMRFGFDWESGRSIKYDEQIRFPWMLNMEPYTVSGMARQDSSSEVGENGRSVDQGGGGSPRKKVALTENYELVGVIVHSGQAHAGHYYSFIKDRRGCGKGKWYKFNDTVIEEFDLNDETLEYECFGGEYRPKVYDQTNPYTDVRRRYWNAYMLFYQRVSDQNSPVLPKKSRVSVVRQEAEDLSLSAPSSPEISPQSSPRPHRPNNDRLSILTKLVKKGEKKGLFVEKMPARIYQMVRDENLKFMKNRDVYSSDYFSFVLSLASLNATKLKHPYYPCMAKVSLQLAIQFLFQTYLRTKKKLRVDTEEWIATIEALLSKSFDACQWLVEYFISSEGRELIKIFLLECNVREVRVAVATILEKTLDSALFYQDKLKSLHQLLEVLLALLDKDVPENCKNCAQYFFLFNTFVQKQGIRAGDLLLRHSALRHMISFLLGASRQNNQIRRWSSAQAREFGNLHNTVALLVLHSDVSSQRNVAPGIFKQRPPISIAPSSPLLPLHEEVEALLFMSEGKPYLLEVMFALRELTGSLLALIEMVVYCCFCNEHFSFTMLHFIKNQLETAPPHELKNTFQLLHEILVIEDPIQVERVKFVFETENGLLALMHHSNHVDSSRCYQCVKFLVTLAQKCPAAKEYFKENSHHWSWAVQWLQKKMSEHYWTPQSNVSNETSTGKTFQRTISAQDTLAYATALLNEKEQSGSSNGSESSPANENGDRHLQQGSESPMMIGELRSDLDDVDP
In short: as §1

USP25 = target: T2, USP25 (UniProt Q9UHP3)
T2 sequence (whole entry): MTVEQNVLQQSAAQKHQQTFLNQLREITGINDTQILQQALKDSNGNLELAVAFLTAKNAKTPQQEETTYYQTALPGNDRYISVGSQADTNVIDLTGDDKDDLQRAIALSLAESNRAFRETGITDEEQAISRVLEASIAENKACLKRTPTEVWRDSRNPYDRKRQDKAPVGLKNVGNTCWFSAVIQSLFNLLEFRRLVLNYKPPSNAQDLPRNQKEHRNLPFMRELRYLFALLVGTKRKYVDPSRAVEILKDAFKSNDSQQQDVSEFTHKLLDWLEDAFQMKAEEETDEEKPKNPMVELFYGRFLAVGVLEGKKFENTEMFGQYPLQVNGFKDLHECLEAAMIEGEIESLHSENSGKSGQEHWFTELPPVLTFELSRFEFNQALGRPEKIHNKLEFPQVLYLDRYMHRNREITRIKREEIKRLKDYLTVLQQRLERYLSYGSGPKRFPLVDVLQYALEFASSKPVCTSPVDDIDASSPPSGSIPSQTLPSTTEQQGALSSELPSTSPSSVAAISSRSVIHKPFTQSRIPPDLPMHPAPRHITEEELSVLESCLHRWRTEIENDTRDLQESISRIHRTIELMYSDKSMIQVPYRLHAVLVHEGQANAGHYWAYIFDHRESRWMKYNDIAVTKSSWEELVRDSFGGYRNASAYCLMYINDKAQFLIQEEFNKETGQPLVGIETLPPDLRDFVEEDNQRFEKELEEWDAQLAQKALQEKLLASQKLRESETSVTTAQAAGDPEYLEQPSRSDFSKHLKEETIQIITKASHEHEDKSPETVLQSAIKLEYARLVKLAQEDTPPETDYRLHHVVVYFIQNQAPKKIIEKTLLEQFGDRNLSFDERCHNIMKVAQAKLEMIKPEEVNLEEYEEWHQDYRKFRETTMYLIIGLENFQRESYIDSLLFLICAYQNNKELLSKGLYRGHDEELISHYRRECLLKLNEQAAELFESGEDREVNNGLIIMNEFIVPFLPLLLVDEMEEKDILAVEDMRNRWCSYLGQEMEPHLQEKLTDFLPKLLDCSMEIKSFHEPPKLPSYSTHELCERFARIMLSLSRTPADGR
In short: as §1

USP28 = target: T3, USP28 (UniProt Q96RU2)
T3 sequence (whole entry): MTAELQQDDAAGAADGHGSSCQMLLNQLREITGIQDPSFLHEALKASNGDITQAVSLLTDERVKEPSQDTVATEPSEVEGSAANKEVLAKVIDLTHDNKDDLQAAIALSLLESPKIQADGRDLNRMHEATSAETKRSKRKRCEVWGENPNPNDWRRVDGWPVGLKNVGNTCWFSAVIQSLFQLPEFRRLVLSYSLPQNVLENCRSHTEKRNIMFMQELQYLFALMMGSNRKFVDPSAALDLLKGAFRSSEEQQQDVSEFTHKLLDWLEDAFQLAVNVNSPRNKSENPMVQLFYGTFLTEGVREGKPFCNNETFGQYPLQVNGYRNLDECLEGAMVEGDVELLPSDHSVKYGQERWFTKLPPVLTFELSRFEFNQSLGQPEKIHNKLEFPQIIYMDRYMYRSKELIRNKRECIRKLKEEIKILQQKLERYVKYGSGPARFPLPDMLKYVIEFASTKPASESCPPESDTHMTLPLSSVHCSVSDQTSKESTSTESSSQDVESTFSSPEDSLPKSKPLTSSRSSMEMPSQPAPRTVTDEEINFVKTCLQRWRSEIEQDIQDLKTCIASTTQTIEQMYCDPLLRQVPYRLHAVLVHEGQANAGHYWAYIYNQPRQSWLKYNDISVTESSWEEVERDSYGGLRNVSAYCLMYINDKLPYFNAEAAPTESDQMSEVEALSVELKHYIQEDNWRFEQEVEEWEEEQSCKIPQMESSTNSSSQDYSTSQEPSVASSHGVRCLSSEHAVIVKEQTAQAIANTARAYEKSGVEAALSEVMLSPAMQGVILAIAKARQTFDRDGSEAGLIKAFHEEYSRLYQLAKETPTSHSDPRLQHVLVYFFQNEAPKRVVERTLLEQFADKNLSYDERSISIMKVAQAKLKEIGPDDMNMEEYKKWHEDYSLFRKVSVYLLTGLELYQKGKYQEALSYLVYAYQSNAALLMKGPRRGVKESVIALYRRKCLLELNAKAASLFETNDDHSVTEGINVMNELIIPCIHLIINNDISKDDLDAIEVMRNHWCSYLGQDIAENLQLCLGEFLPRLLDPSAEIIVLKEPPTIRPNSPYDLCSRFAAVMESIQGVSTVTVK
In short: as §1

Measured: log2 ratio of Biotin-Ahx-Ub-VS probe labelling

O=C(CCl)NCCc1ccc(F)cc1
inactive: USP19 -0.131 | USP24 -0.0496 | USP25 -0.326 | USP28 -0.328
